# In ChEMBL document CHEMBL3988442, “University of Dundee, Small-Polar-MMV Screening Library” (2021):
# In all, about 69,000 compounds went through this assay and about 1,000 (1.4%) showed an effect of 50% or more. The sample as a whole holds a higher share of strong results than the screen did.
# System: Leishmania donovani
# Experiment: Leishmania intramacrophage assay
# Assay type: functional, organism-based
# Set-up: scale not given: in the data most compounds retested in dose-response had high values
structure (smiles),measurement,setting,value
CN1C(=O)C2(CCN(CC3CC3)CC2)c2ccccc21.O=C(O)C(F)(F)F,Percent Effect,"30 µM, 30.03 µM",16.21%
CN(C)[C@@H]1CCN(C(=O)Cc2ccc(F)cc2)[C@H]1Cc1ccncc1.O=C(O)C(F)(F)F.O=C(O)C(F)(F)F,Percent Effect,"30.3 µM, […]",29.68%
Cc1cccc(CN2CC[C@@H]3[C@@H]2CCN3C(=O)c2ccoc2C)n1.O=C(O)C(F)(F)F.O=C(O)C(F)(F)F,Percent Effect,"30.3 µM, […]",32.03%
Cc1[nH]c(C2(N)CCCCC2)nc(=O)c1C.Cl,Percent Effect,"30.3 µM, […]",27.19%
Cc1cnc(C(=O)N2C[C@H]3CN(Cc4cccnc4)C[C@H]3C2)cn1.O=C(O)C(F)(F)F.O=C(O)C(F)(F)F,Percent Effect,"30.3 µM, […]",19.7%
Cc1noc(C)c1CN1C[C@@H]2C[C@H](C(=O)NCC3CC3)N(C)[C@@H]2C1.O=C(O)C(F)(F)F.O=C(O)C(F)(F)F,Percent Effect,"30.3 µM, […]",-4.016%
CCN1CC2(CC1=O)CN(Cc1ccccn1)CCN(C(C)=O)C2.O=C(O)C(F)(F)F.O=C(O)C(F)(F)F (stereo not drawn),Percent Effect,"30.3 µM, […]",0.8966%
O=C(O)C(F)(F)F.O=C(O)C(F)(F)F.c1ccc(CN2CC[C@H]3CO[C@H](CNc4ncccn4)[C@H]3C2)cc1,Percent Effect,"30.3 µM, […]",8.127%
O=C(O)C(F)(F)F.O=C(O)C(F)(F)F.c1cncc(COC[C@H]2CC[C@H]3[C@H](CCN3Cc3nccs3)O2)c1,Percent Effect,"30.3 µM, […]",98.87%
CN(C)C(=O)CN1CC[C@@H]2O[C@@H](COCc3cccnc3)CC[C@@H]21.O=C(O)C(F)(F)F.O=C(O)C(F)(F)F,Percent Effect,"30.3 µM, […]",38.61%
O=C(O)C(F)(F)F.O=C(O)C(F)(F)F.c1cncc(COC[C@H]2CC[C@H]3[C@H](CCN3Cc3cccs3)O2)c1,Percent Effect,"30 µM, 30.03 µM",31.53%
COc1cc(CNC(C)Cn2cccn2)cc(Cl)c1OC.Cl (stereo not drawn),Percent Effect,30 µM,29.92%
Cc1cc(CN2C[C@@H]3COC[C@]3(CNC(=O)c3ccsc3)C2)no1.O=C(O)C(F)(F)F,Percent Effect,"30.3 µM, […]",18.56%
O=C(O)C(F)(F)F.O=C(c1ccc[nH]1)N1CCC2(CCCN2Cc2cccnc2)CC1,Percent Effect,"30.3 µM, […]",12.17%
Cn1cc(CN2CCC3(CCCN3Cc3cccnc3)CC2)cn1.O=C(O)C(F)(F)F.O=C(O)C(F)(F)F.O=C(O)C(F)(F)F,Percent Effect,"30.3 µM, […]",63.2%
Cn1cc(N2CCC3(CCN(Cc4cccnc4)C3)C2=O)cn1.O=C(O)C(F)(F)F.O=C(O)C(F)(F)F (stereo not drawn),Percent Effect,"30 µM, 30.03 µM",-14.07%
COCCN1C[C@@H]2[C@@H](OC)CCN(C(=O)Cc3ccccc3)[C@@H]2C1.O=C(O)C(F)(F)F,Percent Effect,"30.3 µM, […]",35.25%
COc1cc(C2SCC(=O)Nc3[nH]ncc32)cc2c1OCO2 (stereo not drawn),Percent Effect,"30.3 µM, […]",1.862%
COc1cc(C2SCC(=O)Nc3[nH]ncc32)c(OC)c2c1OCO2 (stereo not drawn),Percent Effect,"30.3 µM, […]",8.87%
COc1cc(C2SCC(=O)Nc3[nH]ncc32)cc(OC)c1OC (stereo not drawn),Percent Effect,"30.3 µM, […]",56.1%
Fc1cnc(N2CCO[C@H]3CN(CC4CCCCC4)C[C@H]32)nc1.O=C(O)C(F)(F)F,Percent Effect,"30.3 µM, […]",-16.59%
Cc1cc(CN2C[C@@H]3COC[C@]3(CNC(=O)c3ccno3)C2)no1,Percent Effect,"30 µM, 30.03 µM",11.65%
CNS(=O)(=O)CC(=O)NC(C)Cc1ccccc1Br (stereo not drawn),Percent Effect,"30.3 µM, […]",6.804%
CC(C)NC(=O)[C@H]1C[C@H]2NCCO[C@@H]2C1,Percent Effect,"30.3 µM, […]",20.26%
Cl.Cl.NCC1[C@H]2CN(CCc3ccccc3)C[C@@H]12 (stereo partly drawn),Percent Effect,"30 µM, 30.03 µM",31.54%
O=C(N[C@@H]1CN[C@@H]2CCCO[C@@H]21)c1cscn1.O=C(O)C(F)(F)F,Percent Effect,"30.3 µM, […]",4.147%
CN1CC[C@@H]2OC[C@H](C(=O)N(C)Cc3ccccn3)C[C@@H]2C1.O=C(O)C(F)(F)F.O=C(O)C(F)(F)F,Percent Effect,"30.3 µM, […]",55.09%
Fc1cnc(N2CCN3C[C@H](Oc4cncnc4)C[C@H]3C2)nc1.O=C(O)C(F)(F)F.O=C(O)C(F)(F)F,Percent Effect,"30.3 µM, […]",16.13%
COc1ncccc1CN1C[C@H]2CCN(C(C)C)C[C@H]2C1.O=C(O)C(F)(F)F.O=C(O)C(F)(F)F,Percent Effect,"30.3 µM, […]",-4.656%
COCC1CC2(CCN(c3cc(OC)ncn3)CC2)CN1C(C)C.O=C(O)C(F)(F)F (stereo not drawn),Percent Effect,"30.3 µM, […]",17.84%
O=C(N1CCOCC1)[C@@]12CCO[C@@H]1CCN(Cc1ccncc1)C2.O=C(O)C(F)(F)F.O=C(O)C(F)(F)F,Percent Effect,"30.3 µM, […]",2.48%
Cl.Cl.c1cncc(COC[C@@H]2CCC[C@@]23CNCCO3)c1,Percent Effect,"30.3 µM, […]",73.99%
CNC(C)Cc1ccccc1Sc1ccc(O)cc1.Cl (stereo not drawn),Percent Effect,"30.3 µM, […]",66.06%
Cc1ccc(NC(=O)N2CCC(CO)(Nc3ccccc3)CC2)cc1,Percent Effect,"30.3 µM, […]",64.38%
O=C(O)C(F)(F)F.O=C(O)C(F)(F)F.c1cncc(OC[C@]23COC[C@H]2CN(C2CCC2)C3)c1,Percent Effect,"30.3 µM, […]",24.17%
c1ccc(CN2C[C@@H]3OCCN(CC4CCCO4)[C@@H]3C2)nc1 (stereo partly drawn),Percent Effect,"30 µM, 30.03 µM",15.57%
COCC1CN(c2ccc(C#N)c(Cl)c2)CCO1 (stereo not drawn),Percent Effect,"30.3 µM, […]",27.15%
O=C(O)C(F)(F)F.O=C(O)C(F)(F)F.O=C(O)C(F)(F)F.c1ccc(CO[C@@H]2CN(Cc3cccnc3)[C@@H]3COC[C@@H]32)nc1,Percent Effect,"30.3 µM, […]",-0.4082%
